This experiment deals with VDR:RXRa (NR concentration 270 nM, RXRa partner concentration 90 nM). In words: PBM binding z-score (relative to random genomic background probes); higher = stronger binding; sequences stand for … in GC…GCGATTGACAGCGTAGAATGAAGG
The protocol: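 Protein-binding microarray (Agilent 4x180K custom design, double-stranded 60-nt probes: 5' GC cap, 34-nt variable region, 24-nt constant primer region; full probe sequence given). Purified or IVT nuclear receptor:RXRα heterodimers (3:1 NR:RXRα, mostly 270:90 nM) or homodimers were incubated for 1 h in PBS with 2% milk and no ligand, then detected with Alexa488 antibodies. Fluorescence from o1-orientation probes (~5 replicates averaged) was converted to z-scores against 500 random hg19 background probes. Variable regions are seed direct-repeat (DR0–DR5) sites, all their single-nucleotide variants and half-site ablations.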
Sequence AATACAGGGTCACCGTAGGCCAGAGTACGCACAG showed a PBM binding z-score of 5.2.
In the case of ATCTCTAGGTAAAAGTTCAGGGAATCCCGAGGAT it was 1.54; in that of TTACCAACGTGAGCTGAGGTCGTTGATCCAACTC, 1.21.
Next, CTCGAAAGGTCGGTTGAGGTGAATATACGGATAA: 2.79; CCAGACAGGTGAAAGGTAACTTAGTCTGGTACGC: 0.744; CGTCGAAGTTCAACTAAGGTAACGTAAAGCACGC: 3.43.
Next, CCTTACGCGTCACTCCAGGTTATAGCATCGGAGT: 0.361; CAAACTAGGACAAGAGGTCAAAGTCCGCTTCCCG: 5.
In the case of CGTCCAAGATCAGAGAGGTCAGTGAATGCCGAGT, the PBM binding z-score came out at 3.82.
In the case of GCTGCTAGGTCAGGTTGGTTAGCTAACGGGTACG it was 0.262; in that of GCTGGTTGGTCAGTAAAAGGTCACACACCGGTCG, 4.02; in that of TCATATAGGTAAATGCTAGGTGAAAGACCGATCT, 0.73.
Next, CCGCGTAGGTTATGGGGCATTCAGGCAACGGTGA: -0.207.
Next, ATACCAAGGTGATGGTGAGGTCGTTGATACTAAC: 3.28.
As to ACTCGGAGGACAAAGGTCAGAGGTACGCCAGTGA, the PBM binding z-score worked out at 3.52.
As to CCGACTGGGGTATAAGGTTACCATAAGCCAGCCC, the PBM binding z-score came out at 0.219.
In the case of TGATATAGGTAAATGCTAGGTGAAAGTCCGATCT it was 0.142.
Next, ACTCGCAGGCCAAGTTTGGGTCACTCAAACAAAG: 0.787.
In the case of CCGACTGGGGCATAAGGTTACAATAAGCCAGCCC it was 0.392; in that of CCGAGTAGGTTAAGGGGCATTCAGGCAACGGTGA, 0.877.
The sequence ACTATCAGTTGACTTAGGGCAACCGATACGACGC yielded a PBM binding z-score of 0.408.
Next, CCTTACGGGTCAAGGTTATGGCACGGGTGGTACG: 3.53; TCTATTAGTTGAAGGGCAACCTACGAGTCCGTTT: 0.986.
In the case of GGAACGAGGGCATTCGAGTTGATAGCTTGGCGAT it was 3.55; in that of ATCTCTAGGTAAGATTCAGTTCAGTGAAGAACGC, 0.961.
The sequence TTACCAAGGTGAGCTGAGGTCGGTGATCCAACTC displayed a PBM binding z-score of 1.26.
In the case of AATACAGGGTCATCGTAGGCCAGAGCACGCACAG it was 5.2; in that of GTACCAAGGTGAATAGGTCGATGATGAGTAGGCG, 0.674.
Next, TCTGCTAGGTCAACGATGGTCATCTAATCTGCTA: 2.16; ATCTCTAGGTATCCAAGTTCAGTGAATGCCGAAC: 2.38.
Next, ATATGTAGGTTATCGGGTAATTCAGTTTGCGCAT: 1.54.
Regarding TCATATAGGTAAAGTTGAAAGTCGAACGATATGA, the PBM binding z-score was 0.583.
Next, CCTACTGGGCCACGAAAGGACATTGATTCAGTGA: -0.289.
In the case of TCATATAGGTAAAGGTAAAAGTCGAACGATATGA it was 0.657.
In the case of ACCTACGGGTCAACGAGGTTATAGCACGCGTATA it was 7.64.
Turning to ATCTCTAGGTAACCAAGTTCTGTGAATGCCGAAC, the PBM binding z-score was found to be 0.866.
In the case of TTACCAAGGTGAGCTGAGGTCGTTGATCCAACTC it was 4.19; in that of ATCACTAGGTAAAGATAGTTCAGTGAATGCAAAT, 0.888; in that of GGAACGAGGGCATTCGGGTTGATAGCATGGCGAT, 4.61.
Next, CCTAGAAGGCCAATCTGGGTCACTCAAGGCTTGA: 1.39.

Values taken from the supplement of paper PMC6555819.
